Assay results: ChEMBL document CHEMBL1157539, “Thousands of chemical starting points for antimalarial lead identification” (Nature, 2010)

System: HepG2
Assay: GSK_TCMDC: Percent inhibition of human HepG2 cell line. Test compounds present at 10uM.
Type: functional

Which Inhibition does the source give for `CN(C)CCNCc1ccc(-c2ccc(-c3nc4ccccc4[nH]3)s2)cc1.O=C(O)C(F)(F)F` here?
The Inhibition was 0%.

How did the Inhibition turn out when `CC(C)CNCc1cccc(-c2cccc(CN(CCCN3CCN(C)CC3)C(=O)NC3CCCCC3)c2)c1.O=C(O)C(F)(F)F` was run?
The Inhibition was 16%.

`CN1CCC(N2CCN(Cc3ccc(-c4cccc(-c5nc6ccccc6[nH]5)c4)cc3)CC2)CC1.O=C(O)C(F)(F)F` was tested. Which Inhibition did it give?
The Inhibition was 48%.

`COc1ccc(-c2cnn3ccc(Nc4cc(OC)c(OC)c(OC)c4)nc23)cc1OC` was tested. Which Inhibition did it give?
Its Inhibition is 57%.

Which Inhibition does the source give for `COC(=O)COc1cc(C(=O)NCCCCN2CCC(c3ccc4c(c3OC)CCCC4)CC2)ccc1-c1ccc(Cl)cc1` here?
Its Inhibition is 32%.

With `Cc1cc(-c2ccc(NC(=O)N3CCc4cc(Br)c(N5CCN(C)CC5)cc43)cc2)cc(C)n1` as the molecule, how does the Inhibition read?
The Inhibition was 29%.

`Cc1ccc(Nc2nccc(Nc3ccc4c(c3)nc(Nc3cc(C(C)(C)C)on3)n4C)n2)cc1S(C)(=O)=O` was tested. Which Inhibition did it give?
Its Inhibition is 30%.

With `COc1cccc(-c2cc(C(=O)NC3CCC(N4CCC(c5ccccc5C)CC4)CC3)[nH]n2)c1` (centres undefined) as the molecule, how does the Inhibition read?
Its Inhibition is 60%.

With `N#Cc1nc2ccc(OCCN(Cc3ccccc3C(F)(F)F)c3ccc(C#N)c(C(F)(F)F)c3)cc2s1` as the molecule, how does the Inhibition read?
Its Inhibition is 23%.

Which Inhibition does the source give for `CCOC(=O)NOC(C(=O)O)c1ccccc1` (centres undefined) here?
The Inhibition was 4%.

`CCCO[C@H](C(=O)OC)[C@@H](CC1Cc2ccccc2C1)C(=O)NCCC1=CCCCC1` was tested. Which Inhibition did it give?
The Inhibition was 6%.

Which Inhibition does the source give for `COc1ccc2cc(C=NNc3nc4ccccc4[nH]3)c(Cl)nc2c1` here?
Its Inhibition is 2%.

Which Inhibition does the source give for `CCOc1ccccc1CNc1nccc(NCCc2cn(C)c3ccccc23)n1` here?
The Inhibition was 27%.

With `Cc1[nH]c(C)c(-c2ccc(-c3ccc(Cl)cc3)nc2)c(=O)c1Br` as the molecule, how does the Inhibition read?
Its Inhibition is 21%.
